According to PubChem BioAssay (NCI):
The panel holds about 79,000 compounds, 15% with a hit somewhere; the sample as a whole holds those more often. Unmarked numbers belong to inactive results. Activity calls are given as the source filed them. No stated cut-off is given here; in the data, active means growth inhibition above about 70%; inactive means the rest.

Columns and labels:
[1] = NCI Yeast Anticancer Drug Screen. Data for the rad52 strain (AID 147);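 further: 0% = growth of vehicle-treated control cultures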; conditions: S. cerevisiae rad52 mutant growth inhibition, hits give high values
Procedure, shortened: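 Read-out: growth inhibition versus vehicle-treated controls. Cells were a DNA repair-deficient yeast strain treated with compounds.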

[2] = NCI Yeast Anticancer Drug Screen. Data for the wt1 strain (AID 149);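 further: 0% = growth of vehicle-treated wt1 cultures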; conditions: S. cerevisiae wt1 strain (SPY 50644) growth inhibition, hits give high values
Procedure, shortened: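 Using yeast strain wt1, compound-induced growth inhibition was determined against vehicle-treated cultures.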

[3] = NCI Yeast Anticancer Drug Screen. Data for the rad50EPP+ strain (AID 151);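 further: 0% = growth of vehicle-treated control cultures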; conditions: S. cerevisiae rad50 mutant strain, hits give high values
Procedure, shortened: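 Growth inhibition read against vehicle controls in rad50EPP+ yeast, a strain altered in DNA damage repair, after compound exposure.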

[4] = NCI Yeast Anticancer Drug Screen. Data for the rad50 strain (AID 155);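 further: 0% = growth of vehicle-only cultures of the same strain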; conditions: S. cerevisiae rad50 strain growth inhibition, hits give high values
Procedure, shortened: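 Relative growth inhibition (compound vs vehicle) was measured in yeast with a defined repair-gene alteration.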

[5] = NCI Yeast Anticancer Drug Screen. Data for the mec2-1 strain (AID 157); conditions: S. cerevisiae mec2-1 strain, hits give high values
Procedure, shortened: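 Yeast mec2-1 mutant treated with compound. Readout: growth inhibition vs vehicle controls.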

[6] = NCI Yeast Anticancer Drug Screen. Data for the rad14 strain (AID 159);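 further: 0% = growth of vehicle-treated control cultures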; conditions: S. cerevisiae rad14 strain growth inhibition, hits give high values
Procedure, shortened: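 Screen for anticancer potential: a yeast strain altered in DNA damage repair is grown with compound, and reduced growth is quantified against vehicle controls.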

[7] = NCI Yeast Anticancer Drug Screen. Data for the sgs1 mgt1 strain (AID 161);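 further: 0% = growth of cultures given vehicle only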; conditions: S. cerevisiae sgs1 mgt1 strain, hits give high values
Procedure, shortened: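 Mutant yeast exposed to compound; growth scored against vehicle-only wells.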

[8] = NCI Yeast Anticancer Drug Screen. Data for the CLN2oe strain (AID 163);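 further: 0% = growth of vehicle-only control cultures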; conditions: S. cerevisiae CLN2oe strain, hits give high values
Procedure, shortened: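 Read-out: yeast growth inhibition, expressed relative to vehicle-only controls. The strain bears an engineered cell-cycle alteration.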

[9] = NCI Yeast Anticancer Drug Screen. Data for the cln2 rad14 strain (AID 165);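 further: 0% = growth equal to vehicle treated cultures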; conditions: S. cerevisiae cln2 rad14 strain, hits give high values
Procedure, shortened: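 cln2 rad14 yeast strain; compound exposure; growth inhibition read vs vehicle controls.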

[10] = NCI Yeast Anticancer Drug Screen. Data for the bub3 strain (AID 167); conditions: S. cerevisiae bub3 mutant strain, hits give high values
Procedure, shortened: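 Screening used yeast with an engineered genetic alteration affecting cell cycle control. Compound-exposed cultures were compared with vehicle cultures, and reduced growth was taken as inhibition.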

[11] = NCI Yeast Anticancer Drug Screen. Data for the wt2 strain (AID 169);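 further: 0% = growth of vehicle-treated yeast cultures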; conditions: S. cerevisiae wt2 strain growth inhibition, hits give high values
Procedure, shortened: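 Read-out: growth inhibition versus vehicle-treated control cultures after compound exposure of the yeast strain.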

[12] = NCI Yeast Anticancer Drug Screen. Data for the mlh1 strain (AID 171);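 further: 0% = growth of vehicle-treated control cultures of the same strain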; conditions: S. cerevisiae mlh1 strain growth inhibition, hits give high values
Procedure, shortened: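 Read-out: growth inhibition versus vehicle controls. Strain: engineered yeast with a defined DNA repair or cell cycle defect, compound-treated.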

[13] = NCI Yeast Anticancer Drug Screen. Data for the mlh1 rad18 strain (AID 175); conditions: S. cerevisiae mlh1 rad18 strain growth inhibition, hits give high values
Procedure, shortened: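 Yeast w/ defined DNA-repair lesions; compound exposure; growth vs vehicle controls → % inhibition.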

[14] = NCI Yeast Anticancer Drug Screen. Data for the rad18 strain (AID 177); conditions: S. cerevisiae rad18 mutant growth inhibition, hits give high values
Procedure, shortened: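 Readout: growth inhibition vs vehicle controls. Cells: genetically altered yeast strain, DNA repair defect.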

[15] = at 5.0 µM (retest, dose inferred, filed as 0.5)
[16] = at 50.0 µM (retest, dose inferred, filed as 5.0)

CC[N+](CC)(CC)c1ccccc1
growth inhibition ([1]; at 1.2 µM): 8% | growth inhibition ([1]; at 3.7 µM): -7% | growth inhibition ([1]; at 11.0 µM): 0% | growth inhibition ([1]; at 33.0 µM): -3% | growth inhibition ([1]; at 100.0 µM): -6% | growth inhibition ([2]; at 1.2 µM): -21% | growth inhibition ([2]; at 3.7 µM): -27% | growth inhibition ([2]; at 11.0 µM): -28% | growth inhibition ([2]; at 33.0 µM): -26% | growth inhibition ([2]; at 100.0 µM): -28% | growth inhibition ([3]; at 1.2 µM): -8% | growth inhibition ([3]; at 3.7 µM): -14% | growth inhibition ([3]; at 11.0 µM): -14% | growth inhibition ([3]; at 33.0 µM): -22% | growth inhibition ([3]; at 100.0 µM): -20% | growth inhibition ([4]; at 1.2 µM): 19% | growth inhibition ([4]; at 3.7 µM): 24% | growth inhibition [4, 15]: 17% | growth inhibition ([4]; at 11.0 µM): 16% | growth inhibition ([4]; at 33.0 µM): 14% | growth inhibition [4, 16]: 98% (active) | growth inhibition ([4]; at 50.0 µM): 62.5% | growth inhibition ([4]; at 100.0 µM): 21% | growth inhibition ([5]; at 1.2 µM): -5% | growth inhibition ([5]; at 3.7 µM): -3% | growth inhibition [5, 15]: 35% | growth inhibition ([5]; at 11.0 µM): -8% | growth inhibition ([5]; at 33.0 µM): 1% | growth inhibition [5, 16]: 98% (active) | growth inhibition ([5]; at 50.0 µM): -1.75% | growth inhibition ([5]; at 100.0 µM): 8% | growth inhibition ([6]; at 1.2 µM): -28% | growth inhibition ([6]; at 3.7 µM): -36% | growth inhibition ([6]; at 11.0 µM): -34% | growth inhibition ([6]; at 33.0 µM): -33% | growth inhibition ([6]; at 100.0 µM): -25% | growth inhibition [7, 15]: -21% | growth inhibition [7, 16]: -13% | growth inhibition ([7]; at 50.0 µM): 39.8% | growth inhibition ([8]; at 1.2 µM): 16% | growth inhibition ([8]; at 3.7 µM): 5% | growth inhibition ([8]; at 11.0 µM): 8% | growth inhibition ([8]; at 33.0 µM): -11% | growth inhibition ([8]; at 100.0 µM): -8% | growth inhibition [9, 15]: 20% | growth inhibition [9, 16]: 33% | growth inhibition ([9]; at 50.0 µM): 24.1% | growth inhibition ([10]; at 1.2 µM): 16% | growth inhibition ([10]; at 3.7 µM): 15% | growth inhibition [10, 15]: 31% | growth inhibition ([10]; at 11.0 µM): 15% | growth inhibition ([10]; at 33.0 µM): 19% | growth inhibition [10, 16]: 26% | growth inhibition ([10]; at 50.0 µM): 75.5% (active) | growth inhibition ([10]; at 100.0 µM): 11% | growth inhibition ([11]; at 1.2 µM): -23% | growth inhibition ([11]; at 3.7 µM): -32% | growth inhibition ([11]; at 11.0 µM): -32% | growth inhibition ([11]; at 33.0 µM): -23% | growth inhibition ([11]; at 100.0 µM): -30% | growth inhibition ([12]; at 1.2 µM): -26% | growth inhibition ([12]; at 3.7 µM): -46% | growth inhibition ([12]; at 11.0 µM): -43% | growth inhibition ([12]; at 33.0 µM): -43% | growth inhibition ([12]; at 100.0 µM): -42% | growth inhibition [13, 15]: 30% | growth inhibition [13, 16]: 99% (active) | growth inhibition ([13]; at 50.0 µM): 26.2% | growth inhibition ([14]; at 1.2 µM): 3% | growth inhibition ([14]; at 3.7 µM): 10% | growth inhibition ([14]; at 11.0 µM): 6% | growth inhibition ([14]; at 33.0 µM): 3% | growth inhibition ([14]; at 100.0 µM): 10%
